Screens (PubChem BioAssay)
An excerpt weighted towards active compounds, which were near 2.7% of everything screened.
SKN-1 inh – blocks SKN-1 activity in C. elegans. C. elegans VP596 Pgst-4::GFP/RFP ratio, acrylamide-induced, 24 h. inhibition, % at 21.8 µM. 0.49% of 360,000 active;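 active = interference check ratio from 0.5 to 1.5 plus GFP to RFP signal ratio inhibition reaching or exceeding a fixed threshold, cut at about 30% in these data, passing the limit was not always enough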
ATG4B inh – ATG4B (human) cysteine protease inhibition. inhibition, % at 8.33 µM. ATG4B cleavage of LC3-PLA2, NBD-HPC fluorescence, 1 h. Q9Y4P1. AID 504462. 0.51% of 340,000 active; in the data active = inhibition above about 40%
Target sequence (Q9Y4P1 whole entry, looked up): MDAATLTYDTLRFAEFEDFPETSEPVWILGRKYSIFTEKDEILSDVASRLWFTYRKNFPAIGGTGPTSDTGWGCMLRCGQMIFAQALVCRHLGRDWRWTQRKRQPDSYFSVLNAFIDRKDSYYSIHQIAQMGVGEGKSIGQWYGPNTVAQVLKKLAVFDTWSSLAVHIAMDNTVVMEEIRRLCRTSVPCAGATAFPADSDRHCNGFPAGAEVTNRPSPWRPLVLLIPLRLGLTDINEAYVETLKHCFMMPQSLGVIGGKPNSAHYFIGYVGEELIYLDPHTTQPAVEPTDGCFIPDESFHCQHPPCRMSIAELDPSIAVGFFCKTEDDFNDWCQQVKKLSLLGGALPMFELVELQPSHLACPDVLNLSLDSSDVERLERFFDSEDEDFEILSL
F508del corr – correctors of CFTR F508del function in bronchial epithelial cells. activity (quench increase), % at 7.58 µM. CFBE cells, YFP halide quenching; stimulated with forskolin plus potentiator P3; % fluorescence drop versus neutral controls. AID 720511. 0.36% of 350,000 active;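 active = mean added fluorescence quench of at least 8% versus neutral control, with both replicates also reaching 8%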;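 note: cells transiently co-express mutant CFTR-F508del with the halide-sensitive YFP; corrector assay measuring rescue of mutant channel to the surface after 24 h compound exposure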
MPTP block – blocks calcium-induced mitochondrial swelling; isolated mouse mitochondria, Ca2+ swelling absorbance, 30 min; inhibition, % at 10 µM; AID 602449; 1.4% of 360,000 active;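 active = inhibition of 50% or more, scaled per plate between neutral and stimulator controls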
NRP1-CendR mod – NRP-1/CendR interaction modulation; AID 602438; 0.85% of 360,000 active; FAM-RPARPAR peptide binding to NRP-1, fluorescence polarization; O14786; inhibition, % at 25 µM;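 active = inhibition or corrected inhibition above about 18%, plus a signal ratio from 0.5 to 1.5, limit read from the data, passing the limit was not always enough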
Hits are given with their value; - = inactive; . = no result given.

SMILES | SKN-1 inh | ATG4B inh | F508del corr | MPTP block | NRP1-CendR mod
Cc1c(N2C(=O)/C(=C\c3ccc(N(C)C)cc3)N(C)C2=S)c(=O)n(-c2ccccc2)n1C | 64 | - | . | - | -
COC(=O)c1cc2ccc(OC)c(OC)c2c(=O)s1 | - | - | . | - | 27.4
C[C@H]1CN([C@@H](C)CO)C(=O)CCCn2cc(nn2)CO[C@@H]1CN(C)S(=O)(=O)c1ccccc1 | . | . | - | . | .
O=C(C[C@H]1CC[C@@H](NC(=O)NC2CCCC2)[C@H](CO)O1)NCc1ccc(F)cc1 | . | . | - | . | .
COC(=O)C[C@@H]1CC[C@@H]2[C@H](COc3ccc(NS(=O)(=O)c4ccc(C)cc4)cc3C(=O)N2C)O1 | . | . | - | . | .
CC(=O)/C(C#N)=C1\NC(=O)C(Cc2ccccc2C)S1 (stereo not drawn) | - | - | 11 | - | -
CC(=O)N(C)C[C@H]1Oc2cc(C#Cc3ccccn3)ccc2S(=O)(=O)N([C@H](C)CO)C[C@H]1C | . | . | - | . | .
CCOc1cc(NC(=O)c2ccco2)c(OCC)cc1NC(=O)CCc1ccccc1OC | 39 | - | . | - | -
Oc1ccc(Cl)cc1/C=C/c1ccc2cccc(O)c2n1 | - | - | - | - | -
O=C(CCN1CCCCC1)NCC[C@@H]1CC[C@@H](NC(=O)C2CC2)[C@H](CO)O1 | . | . | - | . | .
COc1ccc(NC(=O)c2ccc(-n3cccn3)c([N+](=O)[O-])c2)cc1 | - | - | - | - | -
COc1cccc(C2C3(C#N)C(N)=NC(OC)(OC)C23C#N)c1 (stereo not drawn) | - | - | . | - | -
Cc1ncc([N+](=O)[O-])n1CCOC(=O)NC(NCc1ccccc1Cl)C(Cl)(Cl)Cl (stereo not drawn) | - | - | . | - | 38.0
CC(C)N1CC2=C(OC(N)=C(C#N)C2c2cccnc2)/C(=C/c2cccnc2)C1 (stereo not drawn) | - | - | . | - | 26
COc1cccc(NC(=O)CSc2nc(O)c(C)c(=O)n2-c2ccc(C)cc2)c1 | - | - | - | - | 24.2
Cn1c(=O)c2[nH]c(-c3ccccc3)c(O)c2n(C)c1=O | - | - | . | - | 36
CCN(CC)CCCNC(=O)c1cc(-c2ccc(O)cc2)on1 | - | - | - | - | -
COc1cc(/C=N/N=C2\CC3CCC2(C)C3(C)C)ccc1O (stereo not drawn) | - | - | . | - | 23
CO[C@H]1CN(C)C(=O)c2ccc(NC(=O)c3ccc4c(c3)OCO4)cc2OC[C@@H](C)NC[C@H]1C | . | . | - | . | .
COc1ccc(-c2noc(C(=O)NCc3ccc(F)cc3)n2)cc1OC | - | - | - | - | 37
COC1(OC)N=C(N)C2(C#N)C(c3cccc(Oc4ccccc4)c3)C12C#N (stereo not drawn) | - | - | . | - | 26
Cc1ccc(S(=O)(=O)N(C)C)cc1NC(=O)COC(=O)c1ccc2c(c1)OCO2 | - | - | . | - | 36.7
CN1CCCC(OC(=O)c2cc(Cl)cc(Cl)c2)C1 (stereo not drawn) | - | - | - | - | -
COc1ccc(N=Nc2cc(C)c(O)c(CN3CCCCC3)c2)cc1 | 50 | - | - | - | -
O=C(O)C1CCCCC1C(=O)Nc1nc(-c2ccc(Cl)s2)cs1 (stereo not drawn) | - | - | . | - | -
SMILES | SKN-1 inh | ATG4B inh | F508del corr | MPTP block | NRP1-CendR mod
CO[C@H]1CN(C)C(=O)c2cc(NC(=O)Nc3ccccc3F)ccc2OC[C@H](C)N(Cc2ccccc2C(=O)O)C[C@H]1C | . | . | - | . | .
COC(=O)C[C@H]1C=C[C@@H](NS(=O)(=O)c2ccc(OC)cc2)[C@@H](CO)O1 | . | . | - | . | .
COc1ccc(C(C(=O)NC(C)(C)C)N(C(=O)CCC(=O)Nc2cc(C)on2)c2c(C)cccc2C)cc1 (stereo not drawn) | - | - | - | - | 31.0
COc1ccc(C2CC(=O)C=C(NC3CCCC3)C2)cc1 (stereo not drawn) | - | - | . | - | 29.0
C=CCN1C(=O)/C(=C2/Sc3ccccc3N2CC)SC1=S | - | - | - | - | 77.2
CC1CCCCN1S(=O)(=O)c1ccc(C(=O)Nc2ccccc2-c2nc3ccccc3s2)cc1 (stereo not drawn) | - | - | - | - | -
COc1ccc([N+](=O)[O-])cc1NC(=O)C(C)OC(=O)CSC(C)C(=O)Nc1cc(C)on1 (stereo not drawn) | 37 | - | - | - | -
CCCN(CCC)C(C(=O)Nc1cccc(OC)c1)c1ccccc1 (stereo not drawn) | - | - | . | - | -
CN1/C(=C/C(=S)NC(=O)C2CCC2)C(C)(C)c2ccccc21 | 41 | - | - | - | -
COc1ccc(-c2cnc3c(NC=O)cc(-c4ccccc4)cn23)cc1OC | - | . | 13.2 | - | -
O=C(/C=C/c1ccccc1)NC1CC2CCC1C2 (stereo not drawn) | - | - | . | - | -
Cc1ccccc1CN1C(=O)CS/C1=N/N=C/c1ccco1 | - | - | - | - | 29.0
Cc1cccc(C(=O)O/N=C(\N)c2ccccn2)c1 | 36.8 | - | - | - | -
O=C(Nc1ccc2c(c1)[C@H]1C[C@@H](CC(=O)N3CCCCC3)O[C@@H](CO)[C@H]1O2)c1ccc2c(c1)OCO2 | . | . | - | . | .
COCC(=O)Nc1ccc2c(c1)[C@@H]1C[C@H](CC(=O)NCCc3ccccc3)O[C@@H](CO)[C@@H]1O2 | . | . | - | . | .
Cc1cc(C(=O)Nc2cccc3c2O[C@@H](CN(C)S(C)(=O)=O)[C@H](C)CN([C@H](C)CO)C3=O)n(C)n1 | . | . | - | . | .
COc1cccc(/C=N/Nc2ncnc(Cl)c2N)c1O | - | - | 23 | - | -
Cc1ccc(C)c(N2CCN(C(c3ccc(N(C)C)cc3)c3nnnn3C(C)(C)C)CC2)c1 (stereo not drawn) | 46 | - | . | - | -
O=C(NNc1c2ccccc2nc2ccccc12)c1ccc(Cl)cc1 | 41.1 | - | . | - | -
Cn1nc(-c2ccccc2)cc1NC(=O)c1ccccc1 | - | - | - | - | -
C[C@H](CO)N1C[C@H](C)[C@H](CN(C)Cc2ccccc2)Oc2ncc(C3=CCCC3)cc2C1=O | . | . | - | . | .
COc1cccc(/C=N/NC(=O)C(=O)N/N=C/c2cccc(OC)c2O)c1O | - | - | 10 | - | -
C[C@@H]1CN([C@@H](C)CO)C(=O)c2cc(-c3ccccc3)cnc2O[C@H]1CN(C)C(=O)Cc1cccnc1 | . | . | - | . | .
CC1CC(C)CN(C(=O)c2ccc3c(=O)n(Cc4ccc5c(c4)OCO5)c(=S)[nH]c3c2)C1 (stereo not drawn) | - | 101 | . | - | -
COc1ccc(/C=N/N=C2\CC3CCC2(C)C3(C)C)cc1O (stereo not drawn) | - | - | . | - | -
O=C(c1cc(COc2ccc3ncccc3c2)on1)N1CCC(O)CC1 | - | - | - | - | -
Cc1ccc(-c2cc(C(=O)N/N=C/c3c(C)nn(-c4ccccc4)c3C)[nH]n2)cc1 | 47.2 | . | . | - | -
